Results on four molecules are retold here after PubChem BioAssay (NCATS).

Inconclusive results are not listed. Unmarked numbers belong to inactive results. Activity calls are given as the source filed them. The call rests on the fitted dose curve; in most records, active means well fitted inhibition curve with a large enough effect; inconclusive means small, poorly fitted or top-dose-only effect; inactive means no such curve, though single readings can be large or run the other way.
On the % scale 0 is the no-effect control and ±100 the full control effect; potency means the concentration at half of the fitted maximal effect.

In the assay the target is Retinal dehydrogenase 2 (Homo sapiens) (UniProt O94788). Kind of assay: qHTS for Inhibitors of the Aldehyde Dehydrogenase Family (ALDH1A2) Confirmation screens (AID 2061314). Further: nearly all actives have a fitted effect of over 65% in size. The conditions noted are these: ALDH1A2 enzyme inhibition qHTS confirmation; series mostly up to 45.9 µM; activity, negative = inhibition: at the top concentration. On the technique in general: Quantitative high-throughput screening tests each substance at several concentrations.
As to `CCc1nn2c(=O)c(S(=O)(=O)Nc3ccc(C)cc3C)c(C)nc2s1`, the “activity, negative = inhibition” value was -10.2%.

For the molecule `O=C(O)c1cc(Br)c(O)c2ncccc12`, the Potency was 0.449 µM (active). On the same count and under the same terms, next, `CCC(=O)NC(C)c1cc(Cl)c2ccccc2c1O` (centres undefined): 1.01 µM (active); `COc1cccc(CNc2ccc(S(=O)(=O)Nc3ccc(N4CCNCC4)nc3)cc2)c1O`: 22.5 µM (active).
